Article PMC12670160, “A drug-repurposing screen of FDA- and EMA-approved drugs identifies two NF-κB inhibitors active against eumycetoma” (Journal of Antimicrobial Chemotherapy, 2025)
Counter-ions that a name gives are not always drawn. Like-named read-outs stand apart in the source and are kept apart here. Screen size: about 5,300 compounds; about 130 (2.5%) showed an effect of 50% or more. What follows is part of a selection rich in strong results, with near analogues and random picks from the rest. Numbered stars: 1 amine (or outer) side, 2 acyl side, 3 side chain; on linkers, the order of the positions; unused ones are H or OH. Bridge positions count the residues as written; N and C are the ends. Square brackets hold non-standard residues; d marks the D form. Side chains are listed from the residue outwards. Peptide text beside a SMILES is read from it. I, II: the chains in the order shown. * marks the point of attachment. Actinocin(9to1) = Cc1c2oc3c(C)ccc(C(=O)[*:1])c3nc-2c(C(=O)[*:2])c(N)c1=O; X1 = CCC(C)C(N)C1=NC(C(=O)*)CS1; NMeV = CN[C@H](C(=O)O)C(C)C; Orn = NCCC[CH](N)C(=O)O; Sar = CNCC(=O)O

Test system: M. mycetomatis strain mm55
Conditions: primary screen, metabolic activity vs growth control, 96 h, 2 µM, inhibitor

SMILES	% viability [%]	% viability (Madurella mycetomatis metabolic activity at 2µM (%)) [%]
CCOC(=O)c1c2c3c(cccc3[nH]c1=O)C(=O)c1ccccc1-2 [ONC0001061, nqdi1]	43.7	
Cc1ccnc(NC(=O)C(C)c2cccc(C(=O)c3ccccc3)c2)c1 (stereo not shown) [ONC0003716, piketoprofen]	97.11	
C#C[C@]1(OC(=O)CCCCCC)CC[C@H]2[C@@H]3CCC4=CC(=O)CC[C@@H]4[C@H]3CC[C@@]21C [ONC0000267, norethisterone enanthate]	63.38	
CNC(=O)c1ccc2cc([C@]3(O)CCn4cncc43)ccc2c1 [ONC0004670, tak700 orteronel]	115.9	
COc1cc2c(Nc3ccc(NC(=O)c4ccccc4)cc3)ncnc2cc1OCCCN1CCOCC1 [ONC0003607, zm447439]	145.2	
C=C[C@@]1(C)CC(=O)[C@]2(O)[C@@]3(C)[C@@H](O)CCC(C)(C)[C@@H]3[C@H](OC(=O)CCN(C)C)[C@H](OC(C)=O)[C@@]2(C)O1 [ONC0002915, colforsindaproate]	95.97	
Clc1ccc(C(Cn2ccnc2)OCc2c(Cl)cccc2Cl)c(Cl)c1 (stereo not drawn) [Isoconazole nitrate (Travogen), Isoconazole nitrate]	2.362	
CCC(C)C(N)C1=NC(C(=O)NC(CC(C)C)C(=O)NC(CCC(=O)O)C(=O)NC(C(=O)NCCCCC2NC(=O)C(CC(N)=O)NC(=O)C(CC(=O)O)NC(=O)C(Cc3c[nH]cn3)NC(=O)C(Cc3ccccc3)NC(=O)C(C(C)CC)NC(=O)C(CCCN)NC2=O)C(C)CC)CS1 (stereo not drawn) [ONC0003188, bacitracin] (cyclo(DNK([Ile-Glu-Leu-X1])[Orn]IFH); configuration not given here)	113.7	
CC(C)C[C@H](NC(=O)CN(C)C(=O)[C@H](Cc1ccccc1)NC(=O)[C@H](Cc1ccccc1)NC(=O)[C@H](CCC(N)=O)NC(=O)[C@H](CCC(N)=O)NC(=O)[C@@H]1CCCN1C(=O)[C@H](CCCCN)NC(=O)[C@@H]1CCCN1C(=O)[C@@H](N)CCCNC(=N)N)C(=O)N[C@@H](CCS(C)(=O)=O)C(N)=O [ONC0003648, sar9meto211substance p]	64.96	
CC(C)(N)CC12CC3CC(CC(C3)C1)C2 [ONC0004056, somantadine]	120.7	
CC(=O)O[C@]1(C(C)=O)CCC2C3C[C@H](C)C4=CC(=O)CC[C@]4(C)C3CC[C@@]21C (stereo partly drawn) [ONC0000456, medroxyprogesterone acetate]	83.76	
C=CCN(C)CCCCCCOc1ccc(C(=O)c2ccc(Br)cc2)c(F)c1 [ONC0001825, ro 488071 fumarate]	29.93	
Oc1ccc(-c2nc(-c3ccncc3)c(-c3ccc(F)cc3)[nH]2)cc1 [ONC0000026, sb202190]	54.44	
CS(=O)(=O)c1ccc(-c2cn3ccccc3n2)cc1 [ONC0002352, zolimidine]	42.05	
CCCCCCOc1nsnc1C1=CCCN(C)C1.O=C(O)C(=O)O [ONC0001841, xanomeline oxalate]	152.3	
COC(=O)[C@H](NC(=O)c1cc(-c2ccccc2)nc2ccccc12)c1ccccc1 [ONC0001501, sb218795]	80.75	

SMILES	% viability [%]	% viability (Madurella mycetomatis metabolic activity at 2µM (%)) [%]
CCCCCCCCCCCCOCCOCCOCCOCCOCCOCCOCCOCCOCCO [ONC0002139, polidocanol]	78.72	
COc1cc(N)c(Cl)cc1C(=O)N[C@@H]1CCN(CCCOc2ccc(F)cc2)C[C@@H]1OC (racemic) [ONC0002671, cisapride]	79.76	
CN(C)C/C=C/C(=O)Nc1ccc(C(=O)Nc2cccc(Nc3ncc(Cl)c(-c4c[nH]c5ccccc45)n3)c2)cc1 [ONC0002074, thz1]	55.81	
Cc1c2oc3c(C)ccc(C(=O)N[C@@H]4C(=O)N[C@H](C(C)C)C(=O)N5CCC[C@H]5C(=O)N(C)CC(=O)N(C)[C@@H](C(C)C)C(=O)O[C@@H]4C)c3nc-2c(C(=O)N[C@@H]2C(=O)N[C@H](C(C)C)C(=O)N3CCC[C@H]3C(=O)N(C)CC(=O)N(C)[C@@H](C(C)C)C(=O)O[C@@H]2C)c(N)c1=O [ONC0002258, actinomycin d] (I: T[dV]P[Sar][NMeV] / II: T[dV]P[Sar][NMeV]; ester I:1-I:C, II:1-II:C; linker I:N-II:N via Actinocin(9to1))		100.3
C[C@H]1CC2C([C@@H](O)C[C@@]3(C)C2CC[C@]3(O)C(=O)COC(=O)CCC(=O)O)[C@@]2(C)C=CC(=O)C=C12 (stereo partly shown) [ONC0003156, methylprednisolone sodium succinate]	82.41	
CC(COc1ccccc1)NC(C)[C@H](O)c1ccc(O)cc1 (stereo partly shown) [ONC0000598, isoxsuprine hydrochloride]	84.27	
C[C@H](N)[C@H](O)c1cccc(O)c1 [ONC0003110, metaraminol bitartrate]	76.38	
N=C(N)c1cc2ccc(OC(=O)c3cccs3)cc2s1 [ONC0004238, bcx 1470 methanesulfonate]	62.8	
C[C@@]12CC[C@@H]3[C@@](CC[C@H]4[C@@]3(C)CCC[C@@]4(C)C(=O)O)(CC1=O)C2 [ONC0002858, isosteviol]	83.56	
N#Cc1ccc(Cn2cncc2CN2CCN(c3cccc(Cl)c3)C(=O)C2)cc1 [ONC0000972, l778123 hydrochloride]	78.78	
C/C=C(\C)C(=O)O[C@H]1[C@H](OC(C)=O)[C@@]2(CO)C(CC1(C)C)C1=CCC3[C@@]4(C)CCC(O[C@@H]5O[C@H](C(=O)O)[C@@H](O[C@@H]6O[C@H](CO)[C@@H](O)[C@H](O)[C@H]6O)[C@H](O)[C@H]5O[C@@H]5O[C@H](CO)[C@@H](O)[C@H](O)[C@H]5O)[C@](C)(CO)C4CC[C@@]3(C)[C@]1(C)C[C@H]2O (stereo partly shown) [ONC0002310, escin]	67.54	
C[C@H]1OC(O)[C@H](O)[C@H](O)[C@H]1O (stereo partly drawn) [ONC0004779, l rhamnose monohydrate]	103.9	
Clc1ccccc1C(c1ccccc1)(c1ccccc1)n1ccnc1 [Clotrimazole]	2.944	
Cc1cc(NC(=O)C2C(=O)c3ccccc3S(=O)(=O)N2C)no1 (stereo not drawn) [ONC0002885, isoxicam]	123.7	
O=C(O)Cc1ccc(CCNS(=O)(=O)c2ccc(Cl)cc2)cc1 [ONC0002194, daltroban]	74.66	
